From PubChem BioAssay AID2073 (Sanford-Burnham Center for Chemical Genomics, 2009)
In all, about 290,000 compounds went through this assay and about 570 (0.2%) were called active. About 1% were inconclusive and are not listed. Cut-off read from the data, not from the text of the source: active = inhibition mostly above about 51% (no sharp cut-off); inconclusive = no clear call, values can overlap the other calls; inactive = mostly below about 53%. The entries come from a sample that favours actives as a whole.

Molecular target: Voltage-dependent N-type calcium channel subunit alpha-1B (Homo sapiens) (UniProt Q00975)
Test: disruptors of CaV2.2 binding to Mint1 – biochemical, HTRF (AID 2073)
Conditions: HTRF protein-protein interaction, Mint1-CaV2.2, at 20 µM, stronger effect = higher value
[1] = measured here: average of repeat tests

Sequence of Voltage-dependent N-type calcium channel subunit alpha-1B (Homo sapiens) (Q00975 whole entry, looked up): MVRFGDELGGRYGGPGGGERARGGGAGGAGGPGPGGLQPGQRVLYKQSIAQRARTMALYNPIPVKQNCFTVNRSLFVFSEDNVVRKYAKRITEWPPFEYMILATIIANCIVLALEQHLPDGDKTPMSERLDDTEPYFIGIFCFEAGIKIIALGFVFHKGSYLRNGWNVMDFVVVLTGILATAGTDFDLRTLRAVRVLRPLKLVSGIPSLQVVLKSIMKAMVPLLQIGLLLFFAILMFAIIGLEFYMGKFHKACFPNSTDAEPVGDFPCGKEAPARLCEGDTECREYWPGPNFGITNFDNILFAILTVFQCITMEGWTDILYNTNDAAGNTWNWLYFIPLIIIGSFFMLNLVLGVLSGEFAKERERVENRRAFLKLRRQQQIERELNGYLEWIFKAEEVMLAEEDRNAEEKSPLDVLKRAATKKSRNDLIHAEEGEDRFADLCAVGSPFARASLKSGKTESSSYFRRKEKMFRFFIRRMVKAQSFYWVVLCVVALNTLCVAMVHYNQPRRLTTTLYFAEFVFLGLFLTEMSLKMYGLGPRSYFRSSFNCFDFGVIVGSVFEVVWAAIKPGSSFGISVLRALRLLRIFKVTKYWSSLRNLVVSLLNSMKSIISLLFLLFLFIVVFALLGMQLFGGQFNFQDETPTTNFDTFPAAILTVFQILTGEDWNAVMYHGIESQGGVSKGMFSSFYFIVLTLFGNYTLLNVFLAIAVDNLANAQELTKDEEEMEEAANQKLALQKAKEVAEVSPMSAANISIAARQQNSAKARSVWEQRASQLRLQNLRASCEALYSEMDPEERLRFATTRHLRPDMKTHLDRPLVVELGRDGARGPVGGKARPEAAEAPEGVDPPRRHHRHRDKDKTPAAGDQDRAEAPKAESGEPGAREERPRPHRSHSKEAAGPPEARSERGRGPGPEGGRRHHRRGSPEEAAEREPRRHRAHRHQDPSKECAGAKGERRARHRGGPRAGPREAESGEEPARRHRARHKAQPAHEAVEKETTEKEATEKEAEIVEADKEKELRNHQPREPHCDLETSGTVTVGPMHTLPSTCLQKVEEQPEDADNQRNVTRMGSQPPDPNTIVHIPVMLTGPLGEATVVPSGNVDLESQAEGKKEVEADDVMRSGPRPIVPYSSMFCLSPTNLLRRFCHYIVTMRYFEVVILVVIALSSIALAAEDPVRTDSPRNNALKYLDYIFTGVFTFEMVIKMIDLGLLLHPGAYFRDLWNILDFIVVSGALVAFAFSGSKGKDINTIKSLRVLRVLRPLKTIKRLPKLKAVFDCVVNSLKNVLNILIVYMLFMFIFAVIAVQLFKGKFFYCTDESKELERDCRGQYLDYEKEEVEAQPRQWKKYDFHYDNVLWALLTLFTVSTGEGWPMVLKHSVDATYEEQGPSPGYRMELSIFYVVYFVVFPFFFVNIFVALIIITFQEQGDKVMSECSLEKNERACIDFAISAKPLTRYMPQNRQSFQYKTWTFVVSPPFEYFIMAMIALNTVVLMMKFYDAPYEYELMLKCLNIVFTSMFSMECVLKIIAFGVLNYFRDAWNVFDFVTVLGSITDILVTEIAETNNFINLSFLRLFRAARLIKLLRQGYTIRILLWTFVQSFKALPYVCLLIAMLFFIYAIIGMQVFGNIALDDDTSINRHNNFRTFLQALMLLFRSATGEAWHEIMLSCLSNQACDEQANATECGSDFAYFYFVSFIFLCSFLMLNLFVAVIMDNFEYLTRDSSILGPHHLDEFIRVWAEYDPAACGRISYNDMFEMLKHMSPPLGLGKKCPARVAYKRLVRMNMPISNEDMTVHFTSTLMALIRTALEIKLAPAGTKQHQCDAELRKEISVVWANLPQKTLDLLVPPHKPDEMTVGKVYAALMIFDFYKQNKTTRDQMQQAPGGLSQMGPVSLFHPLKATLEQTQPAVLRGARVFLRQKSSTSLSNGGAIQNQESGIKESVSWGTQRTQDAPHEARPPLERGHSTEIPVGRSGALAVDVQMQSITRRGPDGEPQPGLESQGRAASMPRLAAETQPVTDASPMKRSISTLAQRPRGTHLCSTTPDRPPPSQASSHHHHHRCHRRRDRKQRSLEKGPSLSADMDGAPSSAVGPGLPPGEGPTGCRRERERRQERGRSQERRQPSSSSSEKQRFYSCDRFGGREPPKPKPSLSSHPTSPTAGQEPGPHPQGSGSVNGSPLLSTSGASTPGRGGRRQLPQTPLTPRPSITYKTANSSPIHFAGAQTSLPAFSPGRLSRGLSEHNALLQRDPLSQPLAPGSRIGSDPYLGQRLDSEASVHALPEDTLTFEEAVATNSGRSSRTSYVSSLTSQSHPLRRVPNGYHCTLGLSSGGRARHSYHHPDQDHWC

Compound	inhibition	inhibition [1]
C=Cn1ccnc1P(=S)(c1ccc(Cl)cc1)c1nccn1C=C	4.2% (inactive)	–
O=C(O)CCn1cc(C=C2C(=O)NC(=S)NC2=O)c(-c2cccc(Br)c2)n1	75.7% (active)	–
COc1ccc(CC[n+]2cc(/N=C(\C)[O-])on2)cc1OC	11.6% (inactive)	–
O=C1/C(=C\c2ccc([N+](=O)[O-])cc2)N2CCC1CC2	-2.4% (inactive)	–
Cc1oc(-c2ccccc2)nc1CN1C(=O)CN=C(c2ccccc2)c2ccccc21	-1.1% (inactive)	–
COc1cc(Br)c(CNCCc2ccc3c(c2)OCO3)cc1OC	-3.9% (inactive)	–
O=C(Cc1ccc(Br)cc1)N1CCN(Cc2ccccc2)CC1	9.2% (inactive)	–
O=C1NC(=O)C(CCc2ccncc2)(CCc2ccccn2)C(=O)N1c1ccc(Br)cc1 (stereo not drawn)	16.2% (inactive)	–
O=C(O)CCn1cc(C=C2C(=O)NC(=O)NC2=O)c(-c2ccc(Br)cc2)n1	11.7% (inactive)	–
CC(C)[C@H]1C(=O)N2CCC[C@H]2[C@]2(O)O[C@](NC(=O)[C@@H]3C=C4c5cccc6[nH]cc(c56)C[C@H]4N(C)C3)(C(C)C)C(=O)N12	69.1% (inactive)	26.9%
CC(C)C[C@H]1C(=O)N2CCCC2[C@]2(O)O[C@](NC(=O)[C@@H]3C=C4c5cccc6[nH]cc(c56)CC4N(C)C3)(C(C)C)C(=O)N12 (stereo partly drawn)	67.7% (inactive)	31.4%
CC(C)n1c(=O)c(C=Nc2ccc(Cl)cc2)c(O)n(Cc2ccco2)c1=O	63.2% (inactive)	17.6%
CSc1nc(N)c(N=Nc2ccc([As](=O)(O)O)cc2)c(=O)[nH]1	58.9% (active)	–
O=C(O)CCn1cc(C=C2C(=O)NC(=O)NC2=O)c(-c2cc3ccccc3oc2=O)n1	42.3% (inactive)	–
COc1cc2c(c(OC)c1)C(=O)OC(C)CCCC(=O)CCCCC2 (stereo not drawn)	7.1% (inactive)	–
CC(C)n1c(=O)c(C=Nc2ccc(F)cc2)c(O)n(Cc2ccco2)c1=O	14.1% (inactive)	–
CC(=O)N1CCN(Cc2ccc(Cl)nc2)CC1	5.2% (inactive)	–
O=C(CN1CC(c2ccccc2)CC1=O)NCc1ccc(F)cc1 (stereo not drawn)	-3.7% (inactive)	–
COc1ccc(-n2c(/C=C/c3ccc(O)c(O)c3)nc3ccccc3c2=O)cc1	40.5% (inactive)	–
CCCCC/C=C\C/C=C\C/C=C\C/C=C\CCCC(=O)Nc1ccc(O)cc1	51% (active)	–
O=[As](O)(O)c1ccc(N=Nc2ccc(O)cc2)cc1	15.6% (inactive)	–
Cc1ccc(NC(=O)c2cn(CCC#N)nc2-c2ccc3c(c2)OCCO3)c([N+](=O)[O-])c1	-4.2% (inactive)	–
O=C1NC(=S)N(Cc2ccco2)C(=O)/C1=C\c1cccs1	76.9% (active)	–
O=C1C2(c3ccccc3)CN3CN(C2)CC1(c1ccccc1)C3	-5.2% (inactive)	–
CCC(=O)Nc1ccccc1	-4.1% (inactive)	–
CNC(=S)N(C)CCc1cc2c(c(OC)c1C=C1C(=O)NC(=O)NC1=O)OCO2	50.6% (active)	–
C=CCN1C(=O)/C(=C/c2cccs2)C(=O)NC1=S	-17.9% (inactive)	–
COc1ccc(N=Nc2c(O)[nH]c(=S)[nH]c2=O)cc1	-13.3% (inactive)	–

Compound	inhibition	inhibition [1]
O=C1NC(=O)N(Cc2ccc(F)cc2)C(=O)/C1=C/c1cccs1	29.5% (inactive)	–
Cc1cc(C=C2C(=O)NC(=S)NC2=O)c(C)n1-c1ccc2c(c1)OCO2	53.2% (active)	–
CCCCCCn1c(O)c(C=NCCN2CCOCC2)c(=O)[nH]c1=O	-1.8% (inactive)	–
O=c1c2ccccc2nc(/C=C/c2ccc(O)c(O)c2)n1-c1ccccc1	33.3% (inactive)	–
CCc1ccc(/C=C(/C#N)C(N)=S)cc1	84.5% (active)	–
CN1CCN(C(=O)Cc2ccccc2)CC1	5.6% (inactive)	–
C[n+]1ccc(-c2ccncc2)cc1	6.3% (inactive)	–
CCOP(=O)(OCC)/C(C#N)=C/c1ccc(Br)cc1	3.7% (inactive)	–
O=c1[nH]c(=S)n(-c2ccccc2Cl)c(O)c1C=NCCN1CCNCC1	-0.4% (inactive)	–
COc1c(C=C2C(=O)NC(=O)NC2=O)c(CCN(C)C(=O)c2ccccc2)cc2c1OCO2	15.8% (inactive)	–
CCc1ccc(N2C(=O)NC(=O)/C(=C/c3cccn3CCOc3ccc(C)cc3)C2=O)cc1	17.5% (inactive)	–
CC(C)CC(NC(=O)C1CCCCC1)C(=O)N1CCC2(CC1)OCCO2 (stereo not drawn)	-0.4% (inactive)	–
COc1ccc(Cl)cc1N=Cc1c(O)n(C)c(=O)n(C)c1=O	15.7% (inactive)	–
CNC(=S)N(C)CCc1cc2c(c(OC)c1/C=C1/C(=O)NC(=O)N(C)C1=O)OCO2	6.3% (inactive)	–
CN1C(=O)C(=Cc2ccc(OCCN(C)c3ccccn3)cc2)C(=O)N(C)C1=O	3.3% (inactive)	–
COc1cccc(-n2c(/C=C/c3ccc(O)c(O)c3)nc3ccccc3c2=O)c1	62.6% (active)	–
CCN(CC)C(=O)c1ccc(NC(=O)CCCSc2ccccc2)cc1	-3.4% (inactive)	–
CC(C)[C@@]1(NC(=O)[C@@H]2C=C3c4cccc5[nH]cc(c45)C[C@H]3N(C)C2)O[C@@]2(O)[C@@H]3CCCN3C(=O)[C@H](Cc3ccccc3)N2C1=O	66.3% (active)	–
N#CC(C#N)=Cc1ccc(C=C(C#N)C#N)cc1	19.1% (inactive)	–
CC(C)n1c(=O)c(C=Nc2ccc(Br)cc2)c(O)n(Cc2ccco2)c1=O	59.1% (active)	–
Cc1cc(C=C2C(=O)NC(=O)NC2=O)c(C)n1-c1ccc2c(c1)OCO2	16.8% (inactive)	–
O=C1CC(=O)N(c2cccc(Br)c2)C(=O)N1	3.7% (inactive)	–
Cc1c(C=C2C(=O)N(C)C(=S)N(C)C2=O)c2ccccc2n1CC(=O)NCC1CCCO1 (stereo not drawn)	-5.7% (inactive)	–
CN(C)P1(N(C)C)=NC(C(F)(F)F)=NC(C(F)(F)F)=N1	2.9% (inactive)	–
CN(C)C(=S)SSC(=S)N(C)C	78% (active)	–
Cc1cc(/C=C2\C(=O)NC(=O)N(C)C2=O)c(C)n1-c1ccc2c(c1)OCO2	0.4% (inactive)	–
NP(=O)(OCCCc1ccccc1)Oc1ccc(Cl)cc1 (stereo not drawn)	2.9% (inactive)	–
